MITF inh: inhibitors of human MITF | O75030 | AlphaScreen MITF homodimerization, bead proximity signal | inhibition, % at 2.6 µM | 650,000 compounds, 0.91% hits; in the data active = inhibition above about 50%
TEAD-YAP inh: TEAD-YAP interaction inhibition | 640,000 compounds, 1.4% hits | HEK-TIYL cells, TEAD-Gal4/YAP UAS-luciferase luminescence | inhibition, % at 9.12 µM; in the data active = inhibition above about 32%
FBW7 activator: activators of human E3 ligase FBW7 | Q969H0 | AlphaScreen FBW7–phospho-cyclin E peptide binding, activator screen | normalized activity (activation), % at 26.1 µM | 650,000 compounds, 0.13% hits | AID 1259310; in the data active = normalized activity above about 1.9%;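 note: purified mutant Fbw7 with reduced substrate affinity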
Target sequence (Q969H0 whole entry, looked up): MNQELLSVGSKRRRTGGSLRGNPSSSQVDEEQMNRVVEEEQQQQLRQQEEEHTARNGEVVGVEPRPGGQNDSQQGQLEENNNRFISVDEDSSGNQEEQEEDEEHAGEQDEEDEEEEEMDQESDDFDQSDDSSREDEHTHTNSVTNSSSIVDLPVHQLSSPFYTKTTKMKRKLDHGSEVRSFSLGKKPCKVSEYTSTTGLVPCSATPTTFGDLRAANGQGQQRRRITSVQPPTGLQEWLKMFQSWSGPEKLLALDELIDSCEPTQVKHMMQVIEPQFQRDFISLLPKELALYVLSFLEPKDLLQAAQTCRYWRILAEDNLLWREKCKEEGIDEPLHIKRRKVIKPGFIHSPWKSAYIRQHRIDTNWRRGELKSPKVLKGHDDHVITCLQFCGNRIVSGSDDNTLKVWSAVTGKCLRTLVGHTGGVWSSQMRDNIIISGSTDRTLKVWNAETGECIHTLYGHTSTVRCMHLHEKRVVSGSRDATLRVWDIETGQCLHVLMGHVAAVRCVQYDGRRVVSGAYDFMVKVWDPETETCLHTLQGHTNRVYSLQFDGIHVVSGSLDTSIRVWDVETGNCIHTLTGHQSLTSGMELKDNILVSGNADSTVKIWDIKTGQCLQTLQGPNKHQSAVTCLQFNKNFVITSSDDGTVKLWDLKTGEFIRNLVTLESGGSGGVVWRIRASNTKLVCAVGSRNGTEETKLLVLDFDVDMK
GPR151 ag: human GPR151 activation. Q8TDV0. PathHunter beta-arrestin GPR151 cells, luminescence. activation, % at 11.2 µM. 650,000 compounds, 1% hits. AID 1508602; in the data active = activation above about 4.9%
MITF confirm: human MITF inhibition, confirmation; shares compounds with MITF inh; AlphaScreen MITF homodimerization, biotin/His-MITF beads; inhibition, % at 2.6 µM; 4,700 compounds, 16% hits;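 active = inhibition above a cutoff derived from the DMSO control wells, cut at about 28% in these data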;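 note: inhibitors lower the bead chemiluminescence by keeping MITF from dimerizing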
AS interf DR: AlphaScreen optical interference, dose response counter-screen; shares compounds with MITF inh; IC50, µM; AlphaScreen optical interference counterscreen, cell-free; 480 compounds, 6% hits; call rule not given here
AlphaScreen intf2: counter-screen: compounds optically interfering with AlphaScreen; shares compounds with MITF inh; LysRS AlphaScreen counterscreen, signal interference, triplicate; inhibition, % at 2.6 µM; 4,700 compounds, 7.6% hits;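 active = inhibition above a cutoff derived from the DMSO control wells, cut at about 30% in these data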
Numbers stand for hits; i = inactive; nt = no result given. This is a sample that favours compounds with a hit; in the whole collection about 3.5% have one here.

SMILES	MITF inh	TEAD-YAP inh	FBW7 activator	GPR151 ag	MITF confirm	AlphaScreen intf2	others
CCC(C)NCCOc1cccc(Br)c1 (stereo not drawn)	61	i	i	i	45	i	AS interf DR=i
O=C(COc1ncnc2sccc12)NC(=O)NC1CCCCC1	i	i	i	i	nt	nt
Cc1ccc(/C=C2\N=C(c3ccc(Cl)cc3)OC2=O)cc1	i	i	i	i	nt	nt
CCOc1ccccc1N(C)S(=O)(=O)c1c(/C=C/N(C)C)noc1C	i	i	i	i	nt	nt
Cc1ccc(C(C)C)c(OCCCCN2CCNCC2)c1	75	i	i	i	i	i
COc1ccc(Br)cc1CN1CCN(Cc2cccnc2)CC1	59	i	i	i	i	i
Cc1cccnc1Nc1nc(-c2cccs2)cs1	i	i	i	i	nt	nt
O=C(Nc1cc(S(=O)(=O)O)cc2cc(S(=O)(=O)O)cc(O)c12)c1ccccc1	81	i	i	i	60	i	AS interf DR=i
O=C1NC(=S)N/C1=C\c1ccc([N+](=O)[O-])o1	67	i	i	i	67	i	AS interf DR=i
C=CCOc1ccc(/C=C2\SC(NC(C)=O)=NC2=O)cc1OCC	i	i	i	i	nt	nt
COc1ccc(/C=N/NC(=O)c2cc(C)[nH]n2)cc1OCc1ccccc1	i	i	i	i	nt	nt
O=S(=O)(O)c1cc(O)c2cc(Nc3ccccc3)ccc2c1	i	i	i	i	nt	nt
COc1cc(CN2CCN(C(=O)c3ccccc3)CC2)cc(OC)c1O	i	i	i	i	nt	nt
Cc1ccc2[nH]c(=O)c(CN(CC3CCCO3)S(=O)(=O)c3ccccc3)cc2c1 (stereo not drawn)	i	i	i	i	nt	nt
CCC1Oc2ccc(C(=O)n3nc(C)cc3C)cc2N(CC(=O)NC(C)(C)C)C1=O (stereo not drawn)	i	i	i	i	nt	nt
COc1ccccc1/C=C/C(=O)c1ccc(O)cc1	i	i	i	i	nt	nt
Nc1n[nH]c(C(=O)N/N=C/c2cccs2)n1	77	i	i	i	51	95
O=C(Nc1ccc(-c2nc3cccnc3s2)cc1)c1ccccc1	i	i	i	i	nt	nt
COCCCNC(=O)/C(C#N)=C/c1cc(C)n(-c2ccc(C)cc2)c1C	i	i	i	i	nt	nt
O=C(O)c1cccc(N/N=C/c2cccc3ccccc23)c1	i	i	i	i	nt	nt
COc1cc(C(=O)N2CCN=C2SCc2ccccc2)cc(OC)c1OC	i	i	i	i	nt	nt
CC(NCC(O)CO)c1ccc(-n2ccnc2)cc1 (stereo not drawn)	81	i	i	i	i	i
COc1ccc(CCC(=O)Nc2cccnc2)cc1	i	i	i	i	nt	nt
CN(CC1CCCCO1)C(=O)Cn1nnnc1CN1CCCCCC1 (stereo not drawn)	51	i	i	i	i	i
COc1cccc(CN(C)CCN(C)C)c1O	i	i	i	i	nt	nt
SMILES	MITF inh	TEAD-YAP inh	FBW7 activator	GPR151 ag	MITF confirm	AlphaScreen intf2	others
Cc1cccc(NC(=O)C(=O)NC2CC2)c1C	i	i	i	i	nt	nt
Clc1cc(Br)ccc1OCCOCCN1CCNCC1	54	i	i	i	i	i
O=C(CN1CCc2ccccc2C1)Nc1ccc(C(=O)N2CCCCC2)cc1	59.7	i	i	i	i	i
COCCNc1ccc2ncc(-c3cccc(C(F)(F)F)c3)n2n1	64.7	i	i	i	i	i
CCCCOC(=O)c1ccc(NC(=O)CN(C)C2CCN(C)CC2)cc1	58	i	i	i	i	i
COc1ccc(CN2CCN(Cc3cccc(OC)c3OC)CC2)cc1Br	75	i	i	i	i	i
CC(=O)Nc1ccc2nc(SCC(=O)N3CCN(c4ccccc4)CC3)sc2c1	i	i	i	i	nt	nt
CN(C)CCCNCC(=O)NN(c1ccccc1)c1ccccc1	63.6	i	i	i	i	i
O=C1CCCN1c1ccc(NS(=O)(=O)c2ccc(F)cc2)cc1	i	i	i	i	nt	nt
CCOc1ccc(O)c(/C=N/NC(=O)/C(=C\c2cccs2)NC(=O)c2ccccc2)c1	i	i	i	i	nt	nt
O=C(N/N=C/C=C\c1ccco1)c1ccccn1	101	i	i	i	94	69
CN1C(=O)/C(=C2\SC(=Nc3ccc(Br)cc3)NC2=O)c2ccccc21	i	i	i	i	nt	nt
CN(C)CCNCCOc1ccc2ccccc2c1Br	58.5	i	i	i	i	i
CCc1cc(OCCOCCN2CCN(CC)CC2)ccc1Cl	67.7	i	i	i	i	i
O=C1NC(=O)C(=Cc2ccccc2I)C(=O)N1	55	i	i	i	i	i
O=C(CN1CCC(Cn2cnc3ccccc32)CC1)N1CCC(Cc2ccccc2)CC1	74	61	i	i	i	i
CCN(c1ccccc1C)S(=O)(=O)c1nnc(NC(=O)c2ccc(C)cc2)s1	i	i	i	i	nt	nt
COC(=O)C1=C(C)NC(=S)NC1c1cc(O)ccc1Br (stereo not drawn)	i	i	i	i	nt	nt
COc1ccc(CC(=O)N2CCN(c3ncnc4c3nnn4-c3ccc(Cl)cc3)CC2)cc1OC	i	i	i	i	nt	nt
CCCCOC(=O)CSc1nc2ccc(OC)cc2[nH]1	i	i	i	i	nt	nt
COc1cccc2cc(-c3nc(-c4ccc(C)c(C)c4)cs3)c(=O)oc12	i	i	i	i	nt	nt
CCOc1ccccc1OCCOCCN1CCN(Cc2ccccc2)CC1	85	i	i	i	i	i
Cc1ccc([N+](=O)[O-])c(OCCOCCN2CCN(Cc3ccccc3)CC2)c1	70	i	i	i	i	i
CCOC(=O)c1c(NC(=O)c2cnccn2)sc(C(N)=O)c1C	i	i	i	i	nt	nt
CCOc1cc(OCC)cc(C(=O)Nc2cc(-c3nc4ccccc4s3)ccc2Cl)c1	i	i	i	i	nt	nt
SMILES	MITF inh	TEAD-YAP inh	FBW7 activator	GPR151 ag	MITF confirm	AlphaScreen intf2	others
COc1cccc(NC(=O)C2C3CC/C=C\CCC32)c1 (stereo not drawn)	i	i	i	i	nt	nt
COc1cc2nc(Nc3nc4ccccc4n3C)nc(N)c2cc1OC	i	i	i	i	nt	nt
O=Cc1cccc(OCCCn2cnc3ccccc32)c1	65.7	i	i	i	i	i
Cc1cc(/C=C2/C(=N)N3C=CSC3=NC2=O)c(C)n1-c1ccc(Cl)cc1	i	i	i	i	nt	nt
CCCC(=O)Nc1ccccc1NC(=O)COc1ccc(Br)cc1C	i	i	i	i	nt	nt
Cn1ncc(-c2ccnc(Nc3ccc(N4CCOCC4)cc3)c2)c1Nc1ccccc1	i	i	i	i	nt	nt
CCn1c2ccccc2c2cc(CN3CCN(Cc4ccccc4F)CC3)ccc21	82	i	i	i	i	i
COc1ccc(C)cc1NC(=O)CNCC1CCCO1 (stereo not drawn)	53	i	i	i	i	i
